Several values for one entry are separate records, joined by “and”; a condition that tells them apart may be missing. Equal entries are not always repeated. Records with an inconclusive call do not appear. Activity calls are given as the source filed them. Calls follow the shape of the dose curve; as a rule, active = well fitted inhibition curve with a large enough effect; inconclusive = small, poorly fitted or top-dose-only effect; inactive = flat fitted curve, though single readings scatter. Numbered stars: 1 amine (or outer) side, 2 acyl side, 3 side chain; on linkers, the order of the positions; unused ones are H or OH. Bridge positions count the residues as written; N and C are the ends. Square brackets hold non-standard residues; d marks the D form. Peptide text beside a SMILES is read from it. I, II: the chains in the order shown. Actinocin(9to1) = Cc1c2oc3c(C)ccc(C(=O)[*:1])c3nc-2c(C(=O)[*:2])c(N)c1=O; NMeV = CN[C@H](C(=O)O)C(C)C; Sar = CNCC(=O)O
Assays:
JCK = assay: qHTS profiling for inhibitors of Plasmodium falciparum proliferation (AID 504749); also: potency is read from the fitted curve at half-maximal effect; conditions: P. falciparum in erythrocytes, SYBR Green DNA, 72 h; series mostly up to 28.7 µM
Outline: (§1)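 Infected RBCs, 0.3% parasitemia/2.5% Hct final; cpd 72 h, 37 C, 5% CO2; lysis buffer with saponin/triton/SYBR Green I, o/n RT dark; FI 485/535; norm. to artemisinin (0.29 uM) and DMSO.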

N140 = assay: as above; conditions: P. falciparum in erythrocytes, SYBR Green DNA, 72 h; series mostly up to 28.7 µM
Outline: as §1

P93_24 = assay: as above; conditions: P. falciparum in erythrocytes, SYBR Green DNA, 72 h; series mostly up to 28.7 µM
Outline: as §1

P94_40 = assay: as above; conditions: P. falciparum in erythrocytes, SYBR Green DNA, 72 h; series mostly up to 28.7 µM
Outline: as §1

PAD = assay: as above; conditions: P. falciparum in erythrocytes, SYBR Green DNA, 72 h; series mostly up to 28.7 µM
Outline: as §1

PC15 = assay: as above; conditions: P. falciparum in erythrocytes, SYBR Green DNA, 72 h; series mostly up to 28.7 µM
Outline: as §1

PC26 = assay: as above; conditions: P. falciparum in erythrocytes, SYBR Green DNA, 72 h; series mostly up to 28.7 µM
Outline: as §1

PC49 = assay: as above; conditions: P. falciparum in erythrocytes, SYBR Green DNA, 72 h; series mostly up to 28.7 µM
Outline: as §1

SC27B = assay: as above; conditions: P. falciparum in erythrocytes, SYBR Green DNA, 72 h; series mostly up to 28.7 µM
Outline: as §1

TAB109 = assay: as above; conditions: P. falciparum in erythrocytes, SYBR Green DNA, 72 h; series mostly up to 28.7 µM
Outline: as §1

TAB165 = assay: as above; conditions: P. falciparum in erythrocytes, SYBR Green DNA, 72 h; series mostly up to 28.7 µM
Outline: as §1

W2 = assay: as above; conditions: P. falciparum in erythrocytes, SYBR Green DNA, 72 h; series mostly up to 28.7 µM
Outline: as §1

CRL-7250 = normal cell line; assay: Cytotoxic Profiling of Annotated Libraries Using Quantitative High-Throughput Screening (AID 1296008); conditions: Five cell lines viability, CellTiter-Glo ATP luminescence, 48-72 h; max response: stronger effect = lower value; also: potency is read from the fitted curve at half-maximal effect; as to max response: % is scaled to controls: 0 for no effect and ±100 for the full control effect
Outline: (§2)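 Cytotoxicity was measured as CellTiter-Glo ATP luminescence, read after 10 min at room temperature. Compound treatment of the cells lasted 48 or 72 hr at 37 degrees Celsius in a qHTS format.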

HEK293 = assay: as above; conditions: Five cell lines viability, CellTiter-Glo ATP luminescence, 48-72 h; max response: stronger effect = lower value
Outline: as §2

HaCat [1] = assay: as above; conditions: Five cell lines viability, CellTiter-Glo ATP luminescence, 48-72 h; max response: stronger effect = lower value
Outline: as §2

NIH3T3 = assay: as above; conditions: Five cell lines viability, CellTiter-Glo ATP luminescence, 48-72 h; max response: stronger effect = lower value
Outline: as §2

TAB113 = assay: qHTS profiling for inhibitors of Plasmodium falciparum proliferation (AID 504749); also: potency is read from the fitted curve at half-maximal effect; conditions: P. falciparum in erythrocytes, SYBR Green DNA, 72 h; series mostly up to 28.7 µM
Outline: as §1

KB-3-1 = assay: Cytotoxic Profiling of Annotated Libraries Using Quantitative High-Throughput Screening (AID 1296008); conditions: Five cell lines viability, CellTiter-Glo ATP luminescence, 48-72 h; max response: stronger effect = lower value; also: potency is read from the fitted curve at half-maximal effect; as to max response: % is scaled to controls: 0 for no effect and ±100 for the full control effect
Outline: as §2

HEK293T = assay: qHTS assay to identify novel small-molecules to repurpose for Merkel cell carcinoma treatment (AID 1296009); conditions: MCC and control cell lines, CellTiter-Glo viability, 72 h; at 44.8 µM (top of the series) unless noted
Outline: (§3)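 72 hr, 37 degree celsius; NPC 8-pt / MIPE 11-pt dose response; compound pinned in DMSO; CellTiter-Glo, 10 min RT, luminescence; normalized to no-cell and DMSO controls.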

HACAT [2] = assay: as above; conditions: MCC and control cell lines, CellTiter-Glo viability, 72 h; at 44.8 µM (top of the series) unless noted
Outline: as §3
Also: nearly all actives have a fitted effect of over 60% in size.

C[C@]12CCC(=O)C=C1CC[C@H]1[C@@H]3CC[C@](O)(C(=O)CO)[C@@]3(C)C[C@H](O)[C@@]12F
inactive: Potency (JCK) | Potency (N140) | Potency (P93_24) | Potency (P94_40) | Potency (PAD) | Potency (PC15) | Potency (PC26) | Potency (PC49) | Potency (SC27B) | Potency (TAB109) | Potency (TAB165) | Potency (W2) | max response (CRL-7250) -14.8% | max response (HEK293) -5.58% | max response (HaCat [1]) -3.35% | outcome (NIH3T3)

CCC(=O)c1c(O)cc(O)cc1O
inactive: Potency (JCK) | Potency (N140) | Potency (P93_24) | Potency (P94_40) | Potency (PAD) | Potency (PC15) | Potency (PC26) | Potency (PC49) | Potency (SC27B) | Potency (TAB109) | Potency (TAB113) | Potency (TAB165) | Potency (W2) | max response (CRL-7250) 1.93% | outcome (HEK293) | max response (HaCat [1]) 3.62% | max response (KB-3-1) -16.9% | max response (NIH3T3) 0.801% | outcome (HEK293T)

Cc1c2oc3c(C)ccc(C(=O)N[C@@H]4C(=O)N[C@H](C(C)C)C(=O)N5CCC[C@H]5C(=O)N(C)CC(=O)N(C)[C@@H](C(C)C)C(=O)O[C@@H]4C)c3nc-2c(C(=O)N[C@@H]2C(=O)N[C@H](C(C)C)C(=O)N3CCC[C@H]3C(=O)N(C)CC(=O)N(C)[C@@H](C(C)C)C(=O)O[C@@H]2C)c(N)c1=O (I: T[dV]P[Sar][NMeV] / II: T[dV]P[Sar][NMeV]; ester I:1-I:C, II:1-II:C; linker I:N-II:N via Actinocin(9to1))
active: Potency (N140) 0.0035 µM | Potency (P93_24) 0.005 µM | Potency (P94_40) 0.0045 µM | Potency (PAD) 0.005 µM | Potency (PC15) 0.0112 µM | Potency (PC26) 0.0054 µM | Potency (SC27B) 0.0063 µM | Potency (TAB109) 0.004 µM | Potency (TAB113) 0.0063 µM | Potency (TAB165) 0.0045 µM | Potency (W2) 0.0054 µM | Potency (CRL-7250) 0.0042 µM | Potency (HEK293) 0.0021 µM | Potency (HaCat [1]) 0.0188 µM

CC1(C)OC[C@@H](COC(=O)CCc2ccc(OC[C@@H](O)CNCCNC(=O)N3CCOCC3)cc2)O1
inactive: outcome (CRL-7250) | outcome (HEK293) | max response (HaCat [1]) 3.95% | max response (KB-3-1) -12.4% and -13.1% | max response (NIH3T3) 4.95% | outcome (HEK293T)

COc1cc(OC)cc(OC)c1
inactive: Potency (JCK) | Potency (N140) | Potency (P93_24) | Potency (P94_40) | Potency (PAD) | Potency (PC15) | Potency (PC26) | Potency (PC49) | Potency (SC27B) | Potency (TAB109) | Potency (TAB113) | Potency (TAB165) | Potency (W2) | max response (CRL-7250) -8.4% | max response (HEK293) 0.846% | max response (HaCat [1]) 4.71% | max response (KB-3-1) -2.29% | max response (NIH3T3) -4.81%

CC1(C)O[C@@H]2C[C@H]3[C@@H]4C[C@H](F)C5=CC(=O)CC[C@]5(C)[C@H]4[C@@H](O)C[C@]3(C)[C@]2(C(=O)CO)O1
inactive: max response (CRL-7250) 2.33% | outcome (HEK293) | max response (HaCat [1]) -7.7% | max response (NIH3T3) 0.0351% | outcome (HEK293T)

CN(C)CCOc1ccccc1Cc1ccccc1
inactive: outcome (CRL-7250) | max response (HEK293) -12.7% | outcome (HaCat [1]) | max response (KB-3-1) -14.6% | max response (NIH3T3) -2.31% | outcome (HACAT [2])
active: Potency (N140) 4.47 µM | Potency (PC49) 2.51 µM | Potency (TAB109) 3.16 µM | Potency (W2) 0.0536 µM

NC(CS)C(=O)O (stereo not drawn)
inactive: outcome (CRL-7250) | max response (HEK293) -10% | outcome (HaCat [1]) | max response (KB-3-1) -0.484% | max response (NIH3T3) -3.73% | outcome (HACAT [2])
active: Potency (N140) 11.2 µM | Potency (P93_24) 10 µM | Potency (P94_40) 12.6 µM | Potency (TAB109) 10 µM | Potency (TAB113) 10 µM | Potency (W2) 4.26 µM

CCCCCCCCCCCCCCCC[N+](C)(C)CC
active: Potency (N140) 4.47 µM | Potency (P93_24) 5.62 µM | Potency (P94_40) 3.98 µM | Potency (PAD) 8.91 µM | Potency (PC15) 8.91 µM | Potency (PC26) 5.36 µM | Potency (SC27B) 5.62 µM | Potency (TAB109) 4.47 µM | Potency (TAB113) 5.01 µM | Potency (TAB165) 4.47 µM | Potency (W2) 3.79 µM | Potency (CRL-7250) 6.68 µM | Potency (HEK293) 2.99 µM | Potency (HaCat [1]) 5.96 µM

COc1cccc2c1C(=O)c1c(O)c3c(c(O)c1C2=O)C[C@@](O)(C(C)=O)C[C@@H]3O[C@H]1C[C@H](N)[C@H](O)[C@H](C)O1
active: Potency (JCK) 11.2 µM | Potency (N140) 4.47 µM | Potency (P93_24) 3.98 µM | Potency (P94_40) 3.55 µM | Potency (PAD) 4.47 µM | Potency (PC15) 10 µM | Potency (PC26) 5.36 µM | Potency (PC49) 7.08 µM | Potency (SC27B) 5.01 µM | Potency (TAB109) 3.55 µM | Potency (TAB113) 5.01 µM | Potency (TAB165) 2.24 µM | Potency (W2) 1.35 µM | Potency (CRL-7250) 0.075 µM | Potency (HEK293) 0.0473 µM | Potency (NIH3T3) 0.133 µM

CNC(=O)CN(CCN(CCN(CC(=O)[O-])CC(=O)NC)CC(=O)[O-])CC(=O)[O-].O.[Gd+3]
inactive: outcome (CRL-7250) | outcome (HEK293) | max response (HaCat [1]) -1.56% | max response (NIH3T3) -1.76% | outcome (HEK293T)

O=C(O)CNC(=O)c1ccccc1
inactive: Potency (JCK) | Potency (N140) | Potency (P93_24) | Potency (P94_40) | Potency (PAD) | Potency (PC15) | Potency (PC26) | Potency (PC49) | Potency (SC27B) | Potency (TAB109) | Potency (TAB113) | Potency (TAB165) | Potency (W2) | max response (CRL-7250) 2.85% | max response (HEK293) -10.7% | outcome (HaCat [1]) | outcome (NIH3T3) | outcome (HACAT [2])
